Measured values: publication PMC4336329 (PLoS ONE, 2015)
The campaign covered roughly 310,000 compounds. About 14,000 (4.5%) showed an effect of 50% or more. Effects have a minus sign here. Many of the other results were omitted from the sample, so strong results are more common in it than they were.

target: human ether-à-go-go-related gene (hERG) potassium channel (human, UniProt Q12809); test: primary screen, population patch clamp on CHO cells stably expressing hERG; higher = less effect of the substance
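Also: peak tail current of the secondary pulse compared with the same well before compound.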

Chain of human ether-à-go-go-related gene (hERG) potassium channel (Q12809 whole entry, looked up): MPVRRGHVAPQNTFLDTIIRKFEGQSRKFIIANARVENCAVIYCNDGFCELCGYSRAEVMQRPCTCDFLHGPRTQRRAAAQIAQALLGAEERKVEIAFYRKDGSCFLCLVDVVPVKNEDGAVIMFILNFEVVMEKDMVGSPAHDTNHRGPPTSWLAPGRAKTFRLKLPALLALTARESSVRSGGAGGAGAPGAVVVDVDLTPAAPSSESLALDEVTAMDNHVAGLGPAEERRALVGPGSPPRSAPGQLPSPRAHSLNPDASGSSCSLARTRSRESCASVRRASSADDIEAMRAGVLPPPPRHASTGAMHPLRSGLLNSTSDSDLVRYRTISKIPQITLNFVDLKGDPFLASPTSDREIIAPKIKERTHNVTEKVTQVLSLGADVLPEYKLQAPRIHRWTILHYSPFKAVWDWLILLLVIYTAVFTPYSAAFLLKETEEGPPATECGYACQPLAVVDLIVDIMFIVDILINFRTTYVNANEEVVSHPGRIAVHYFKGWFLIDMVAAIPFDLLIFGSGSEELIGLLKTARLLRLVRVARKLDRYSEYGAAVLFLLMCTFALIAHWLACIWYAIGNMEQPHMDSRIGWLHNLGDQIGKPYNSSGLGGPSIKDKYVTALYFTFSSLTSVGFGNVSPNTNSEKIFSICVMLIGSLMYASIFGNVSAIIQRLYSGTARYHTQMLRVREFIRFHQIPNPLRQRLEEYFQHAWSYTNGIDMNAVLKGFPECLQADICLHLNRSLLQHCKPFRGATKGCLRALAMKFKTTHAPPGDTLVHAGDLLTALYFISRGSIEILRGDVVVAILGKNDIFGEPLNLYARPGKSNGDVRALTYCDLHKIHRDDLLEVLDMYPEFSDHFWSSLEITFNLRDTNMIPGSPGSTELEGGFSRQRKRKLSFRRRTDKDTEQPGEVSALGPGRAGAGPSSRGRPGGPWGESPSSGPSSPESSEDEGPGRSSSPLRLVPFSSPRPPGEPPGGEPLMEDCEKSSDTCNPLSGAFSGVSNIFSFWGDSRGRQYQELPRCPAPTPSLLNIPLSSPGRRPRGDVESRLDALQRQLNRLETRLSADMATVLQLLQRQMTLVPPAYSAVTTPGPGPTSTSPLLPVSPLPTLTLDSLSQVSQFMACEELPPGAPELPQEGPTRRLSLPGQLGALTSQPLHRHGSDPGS

Row | SMILES | hERG current change (%, negative = inhibition) at 10uM [%]
1 | CN1C(C(=O)NCc2ccco2)CC2Cn3c(nc4ccccc43)C21 (stereo not drawn) | 10.3
2 | Cc1ccnc(SCc2cc(=O)c(OC(=O)c3ccc(S(=O)(=O)N(C)C)cc3)co2)n1 | -36.4
3 | Cc1noc(C)c1COc1cccc(C(=O)Nc2ccccc2)c1 | -7.11
4 | Cc1ccccc1N1CCN(C(=S)c2ccc(-c3ccc([N+](=O)[O-])cc3)o2)CC1 | 20.2
5 | O=C1N(CN2C(=O)C3(OCCO3)c3ccccc32)c2ccccc2C12OCCO2 | 17.1
6 | COc1ccc(C(=O)NCCNc2nc3ccc(C)cc3cc2C#N)cc1 | 4.99
7 | COc1ccc2[nH]c(=O)c(CN(CCCN(C)C)C(=O)Nc3ccccc3)cc2c1 | -29.2
8 | O=C1c2ccccc2C(=O)N1COc1ccc(S(=O)(=O)N2CCOCC2)cc1[N+](=O)[O-] | -22.8
9 | Cc1cc2oc(=O)cc(CN3CCCCC3C)c2cc1C(C)C (stereo not drawn) | -22
10 | COc1ccc(NC(=O)CSc2nc3c(sc4ccccc43)c(=O)n2CCCN2CCCC2)cc1 | -30.8
11 | CCc1ccc(NC(=O)c2cccc(NC3=NC4CS(=O)(=O)CC4S3)c2)cc1 (stereo not drawn) | 18
12 | Cc1ccccc1N1CCN(C2CCCN(C(=O)COc3ccccc3)C2)CC1 (stereo not drawn) | -62.7
13 | CN(C)C(=O)c1noc2cc([N+](=O)[O-])ccc12 | -12
14 | CCOc1ccc(-c2cc(C)[n+](CCO)c(-c3ccc(OCC)cc3)c2)cc1.[O-][Cl+3]([O-])([O-])[O-] | -62.6
15 | O=C(O)C(CCCCN1C(=O)C2C3C=CC(C3)C2C1=O)N1C(=O)C2C3C=CC(C3)C2C1=O (stereo not drawn) | 2.41
16 | COc1ccc(C2CC(c3cccs3)=NN2C(=O)CSc2nnc(N)s2)cc1OC (stereo not drawn) | -4.6
17 | Cc1sc2nc(CN3CCOCC3)nc(NS(=O)(=O)c3ccccc3)c2c1C | 9.1
18 | O=C(CC1NC(=O)NC1=O)Nc1ccccc1 (stereo not drawn) | -0.537
19 | Cc1cccn2c(=O)c3cc(C#N)c(=O)n(-c4c(C)n(C)n(-c5ccccc5)c4=O)c3nc12 | -7.5
20 | CNC(=O)c1ccccc1Sc1ccccc1CO | 27.9
21 | COc1cc(NC(=O)c2c(-c3ccccc3Cl)noc2C)c2ncccc2c1 | 25.5
22 | CC(=O)c1cccc(CN2CCN(CC(C)C)C(CCO)C2)c1 (stereo not drawn) | 5.29
23 | O=C(Nc1ccccc1)C1CCCN(C(=O)c2ccc(F)cc2)C1 (stereo not drawn) | -51.8

Row | SMILES | hERG current change (%, negative = inhibition) at 10uM [%]
24 | Cc1ccc(S(=O)(=O)NCC(c2ccccc2)N2CCCCC2)cc1 (stereo not drawn) | 1.79
25 | CC(C)OCCCNC(=O)CN1CCN(Cc2ccc(Cl)cc2)C1=O | 11.6
26 | CCOC(=O)C(Sc1ncn[nH]1)c1ccccc1 (stereo not drawn) | -3.76
27 | Cc1cc(O)c2c(CN3CCN(Cc4ccccc4)CC3)cc(=O)oc2c1 | -13.1
28 | O=C(NC1CCCC1)C(c1ccncc1)N(CCCN1CCOCC1)C(=O)c1ccc(-c2ccccc2)[nH]1 (stereo not drawn) | -61.1
29 | COc1ccc(OC)c(CN2CCN(Cc3cc(OC)c(OC)c(OC)c3)CC2)c1 | 9.45
30 | CCc1cc(C(=O)NNC(=S)Nc2cccc(C)c2)cs1 | 3.09
31 | COC(=O)CN(c1cccc(C)c1)S(=O)(=O)c1ccccc1 | -14
32 | Cc1ccc(N2CC(C(=O)NCCN3CCOCC3)CC2=O)cc1 (stereo not drawn) | 8.92
33 | N#CC(C#N)=Cc1ccc(N2CCOCC2)cc1 | -10.7
34 | Cc1cc(C)c([C@@H]2C[C@H]3CN(C4CCCC4)C(=O)[C@]34CCCN24)c(-n2cccn2)c1 | -80.7
35 | CCN(CC)c1ccc(CNc2ccc(Br)cn2)cc1 | 13.1
36 | Cc1c(C(=O)N2CCC(N3CCSCC3)CC2)oc2c(F)cccc12 | -34.9
37 | CCCCCN(C(=O)CCC(=O)OCC(=O)c1ccc(C(C)CC)cc1)c1c(N)n(CCCC)c(=O)[nH]c1=O (stereo not drawn) | 8.1
38 | CCCCOC(=O)Cn1c(=O)n(CC(=O)OCCCC)c2cc(C)ccc21 | -69.4
39 | COc1ccc(OCCC(=O)Nc2ccccc2)cc1 | -6.83
40 | COc1ccc(CN2CCN(C(=O)c3ccco3)CC2)cc1OC.O=C(O)C(=O)O | 16.8
41 | COc1ccc(N2CCN(C(CNC(=O)c3ccc4c(c3)OCO4)c3cccnc3)CC2)cc1 (stereo not drawn) | -16.2
42 | COc1cc(C(=O)NCc2ccco2)c(Br)c(OC)c1OC | -4.22
43 | CN(C)CCN=Cc1c(O)n(Cc2ccc3c(c2)OCO3)c(=O)c2ccccc12 | -13.8
44 | N#Cc1nc(COc2ccccc2)oc1N1CCN(Cc2ccccc2)CC1 | -21.9
45 | CC(C)(C)c1nc(S(=O)(=O)c2ccc(Cl)cc2)c(N2CCOCC2)o1 | -14.2
